Our source for the sensor-assay potency score (higher = more potent) values is the OligoGym collection.
Further: reference of the scale not given here.

The first experiment addresses EAPP. The experiment is described as follows: pooled miR-30 sensor sort-seq; sequence = guide strand. The conditions noted are these: shRNA.
Take TTTCTTCCACATCTGTCTCTGC: the sensor-assay potency score (higher = more potent) was -0.196.

Regarding TATATATCATCGTAGTACCTTG, the sensor-assay potency score (higher = more potent) is -0.621.

Take TTTATATCTTAGAACCTCCTCT: the sensor-assay potency score (higher = more potent) was determined as 0.652.

In turn, TATATCTTAGAACCTCCTCTTT returned a sensor-assay potency score (higher = more potent) of -0.803.

TTCATTACAAACATTGCTCTAT showed a sensor-assay potency score (higher = more potent) of 0.525.

For another experiment, the target named is EBNA1BP2. Described as above. The conditions noted are these: shRNA.
Consider ATCAACAGCTTTCTGGTCCTTG, for which the sensor-assay potency score (higher = more potent) is -0.301.

Sequence TACATCATCATAGCTCTCCCGA registered a sensor-assay potency score (higher = more potent) of -0.31.

In the case of TTCATCTTCTCTCTTGTTCGTT, the sensor-assay potency score (higher = more potent) worked out at 0.27.

Sequence TATTTGACCCTTTCTTGCCAGG came in with a sensor-assay potency score (higher = more potent) of -1.16.

As to TAGTCTGCAGCTTCTGTCGAAT, the sensor-assay potency score (higher = more potent) is -0.943.

The sequence TTAGTCTGCAGCTTCTGTCGAA yielded a sensor-assay potency score (higher = more potent) of 0.0417.

Sequence TCATCTTCTCTCTTGTTCGTTT had a sensor-assay potency score (higher = more potent) of -0.122.

Turning to TTCTGGATCAACAGCTTTCTGG, the sensor-assay potency score (higher = more potent) is -1.11.

In turn, TATACCGTCGTTTAGCACTGGG gave a sensor-assay potency score (higher = more potent) of -0.643.

For the sequence TTTCTTAATAGCATTCATCATA, the sensor-assay potency score (higher = more potent) is -1.2.

TAGAAACTCATCTCTCGCTGGA displayed a sensor-assay potency score (higher = more potent) of 0.612.

With ATAGAAACTCATCTCTCGCTGG, the sensor-assay potency score (higher = more potent) was determined as 0.115.

The target of another experiment is EBP. The experiment is described as above. The conditions noted are these: shRNA.
Regarding ATTAGGTACAAAGTTGTCCAGT, the sensor-assay potency score (higher = more potent) was -0.389.

Consider TAAAACCAGAAGTAGAGAGGGT, for which the sensor-assay potency score (higher = more potent) came to 0.087.

Sequence ATGGTTTCCATGCACACTGTGA returned a sensor-assay potency score (higher = more potent) of -0.951.

Take ACAAGCTGTAGAATGAAGCGGA: the sensor-assay potency score (higher = more potent) turned out to be 0.326.

TTGGTCTCCAAGCAGGTCTTCG showed a sensor-assay potency score (higher = more potent) of -0.868.

The sequence TTCGTAGTAGAGAACGAACCAG came in with a sensor-assay potency score (higher = more potent) of -0.577.

Regarding TCGTAGTAGAGAACGAACCAGC, the sensor-assay potency score (higher = more potent) is -1.05.

On to TTCTCTTGTATCTGTGTTCTAA, for which the sensor-assay potency score (higher = more potent) is -0.119.

ATGAAGACAAAGTAAAACCAGA gave a sensor-assay potency score (higher = more potent) of -0.723.

Turning to TTTTGTGGCCTTGGCATCCAGC, the sensor-assay potency score (higher = more potent) was -1.25.

In turn, TTGTCCAGTCTTAGGTGCTGAG showed a sensor-assay potency score (higher = more potent) of -1.23.

TTGGCATCCAGCGTGCTCTGGG: the sensor-assay potency score (higher = more potent) is -0.0185.

The next experiment has as its target ECH1. The description is as above. The conditions noted are these: shRNA.
Sequence TGTCCATCAGGTCAATACCTGC displayed a sensor-assay potency score (higher = more potent) of -1.4.

Turning to TCTTGTTGAAGCACTCTACCAT, the sensor-assay potency score (higher = more potent) amounted to 0.331.

Take TGAACATTTTTCCTGCACCAGA: the sensor-assay potency score (higher = more potent) is -1.08.

In turn, TTGTTCTCAGTCGTGGCCTGGA gave a sensor-assay potency score (higher = more potent) of -0.493.

The sequence TTTGTCTGGGAACACCCGGCTG displayed a sensor-assay potency score (higher = more potent) of -1.1.

In turn, TTGACCAGGCTCTGGTTCCCGA returned a sensor-assay potency score (higher = more potent) of -0.944.

Sequence TCGAGTGATGATGTCACGGAGG gave a sensor-assay potency score (higher = more potent) of -1.15.

TCGTCAGCCATCATCTTGCGGG returned a sensor-assay potency score (higher = more potent) of -0.729.

In turn, TTGGAGCCTGTCAGTCGCCGGG gave a sensor-assay potency score (higher = more potent) of -1.13.

Regarding TCTTTGTCTGGGAACACCCGGC, the sensor-assay potency score (higher = more potent) is -0.283.

With TCTTGCTGGAAATCTCGGCCGC, the sensor-assay potency score (higher = more potent) was -0.461.
